Experimental data reported in PubChem BioAssay AID2057 (The Scripps Research Institute Molecular Screening Center, 2009).
About 2,100 (0.66%) of roughly 320,000 compounds were called active. For the sample, actives were picked, then their nearest neighbours and some compounds at random. Unmarked numbers belong to inactive results.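 Rule for the calls: active = inhibition above the mean inhibition of all tested compounds plus 3 SD, set per campaign (cut at about 40% in these data); inactive = the rest.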

What follows are molecules tested against Induced myeloid leukemia cell differentiation protein Mcl-1 (Homo sapiens) (UniProt Q07820) (assay: inhibitors of MCL1 binding to BIM-BH3, primary screen, biochemical, fluorescence polarization (AID 2057;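 note: 0% = DMSO wells and 100% = unlabeled Bim-BH3 peptide control; higher means more loss of mP so more displacement of Bim peptide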)). Conditions: GST-MCL1 / FITC-Bim-BH3 fluorescence polarization; at 10.9 µM; active compounds read high.
Chain of Induced myeloid leukemia cell differentiation protein Mcl-1 (Homo sapiens) (Q07820 whole entry, looked up): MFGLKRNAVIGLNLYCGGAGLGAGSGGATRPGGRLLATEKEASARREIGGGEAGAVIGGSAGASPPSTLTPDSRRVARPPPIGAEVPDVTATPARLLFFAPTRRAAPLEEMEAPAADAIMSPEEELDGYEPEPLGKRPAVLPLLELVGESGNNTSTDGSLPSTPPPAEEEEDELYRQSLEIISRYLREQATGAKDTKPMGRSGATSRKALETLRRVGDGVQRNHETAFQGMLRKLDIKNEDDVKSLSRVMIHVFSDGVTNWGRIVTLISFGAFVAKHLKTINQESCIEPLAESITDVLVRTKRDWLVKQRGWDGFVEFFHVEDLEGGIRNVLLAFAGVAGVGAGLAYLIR
`CC1CCc2sc(C(=O)NCC(c3ccco3)N3CCCCC3)cc2C1` (stereo not given) showed an inhibition of -3.03%. Work on `COc1ccc(C2=CC(c3cccc(OC)c3)n3nnnc3N2)cc1` (stereo not given) yielded an inhibition of 37.5%. With `O=[N+]([O-])c1ccc(F)cc1Oc1nc(-c2cccnc2)nc2ccccc12` the inhibition was -2.6%. `Cc1cc(O)c(Sc2ccccc2)c(=O)o1` showed an inhibition of 2.06%. With `Nc1cc(N2CCCCCC2)c2nonc2c1[N+](=O)[O-]` the inhibition was 48% (active). `C/C=C\C=C\C(=O)N1CC2(CC(c3cccc(NC(=O)/C(C)=C\C)c3)=NO2)C[C@H]1C(N)=O` (stereo not given in full) was tested, and the inhibition was 0%. `Cc1ccnc(NC(=O)c2ccoc2C)c1` was tested, and the inhibition was 42.1% (active). `O=c1[nH]c(=O)c2nc3ccccc3nc2[nH]1` was tested, and the inhibition was 40.2% (active). In the case of `O=C(CNC(=O)C1COc2ccccc2O1)N/N=C/c1cc(Br)c(O)c(Br)c1` (stereo not given), the inhibition is reported as 10.8%. `O=C(NNS(=O)(=O)c1ccccc1)c1cnn(-c2ccc(Cl)cc2)c1C(F)(F)F` was tested, and the inhibition was 6.42%. `O=C(COC(=O)/C=C/c1ccc(S(=O)(=O)N2CCCCCC2)cc1)NCc1ccccc1Cl` gave an inhibition of 5.88%. Work on `O=C(CCCn1c(SCC(=O)c2ccccc2)nc2ccccc2c1=O)NCC1CCCO1` (stereo not given) yielded an inhibition of 0.98%. In the case of `COc1ccccc1NC(=O)COC(=O)Cc1ccc(S(=O)(=O)N2CCCCC2)s1`, the inhibition is reported as -0.05%. `COc1cccc(NC(=S)N(CCc2c(C)[nH]c3ccccc23)Cc2ccco2)c1` gave an inhibition of 4.2%. For `CCCN1CC=C2C(C#N)=C(N)C(C#N)(C#N)C(c3cc(OC)ccc3OC)C2C1` (stereo not given), the inhibition was 68.3% (active). Molecule `O=C(COC(=O)c1n[nH]c2ccccc12)NCc1ccccc1` has an inhibition of -0.26%. `CC(=O)N(CC(O)CO)c1c(I)c(C(=O)NCC(O)CO)c(I)c(C(=O)NCC(O)CO)c1I` (stereo not given) showed an inhibition of -0.91%. Work on `CC[C@@H](C)[C@H](NC(=O)CCc1c(C)c2cc3c4c(oc3c(C)c2oc1=O)CCCC4)C(=O)O` yielded an inhibition of 8.32%. `Cc1ccc(C(=O)NC(=S)NCCN2CCOCC2)cc1` gave an inhibition of 6.07%. With `O=c1[nH]c2ccccc2n2c(-c3ccccc3)nnc12` the inhibition was 57% (active). `Cc1c(CC(=O)N2CCN(C(=O)C3COc4ccccc4O3)CC2)c(=O)oc2c(O)c(O)ccc12` (stereo not given) was tested, and the inhibition was 57.5% (active). With `Cc1ccc2nc(COc3ccc(N(C)S(=O)(=O)c4ccccc4)cc3)cc(=O)n2c1` the inhibition was 42% (active). Molecule `O=C(O)c1cc(S(=O)(=O)N2CCCCCC2)c(Cl)cc1Cl` has an inhibition of 4.06%. Molecule `COC(=O)/C=C\C(=O)Nc1cccc([N+](=O)[O-])c1` has an inhibition of 2.27%. `COc1ccc(Cl)cc1NC(=O)CCS(=O)(=O)c1ccc(Br)cc1` was tested, and the inhibition was 42.9% (active). `O=C(NCCSCc1ccccc1)c1ccc(Cl)c(S(=O)(=O)N2CCOCC2)c1` showed an inhibition of 1.14%. In the case of `O=c1c2ccccc2oc2nc(C3CCCCC3)n(Cc3ccco3)c(=O)c12`, the inhibition is reported as 2.28%. `COC(=O)N/N=C/c1c[n+]([O-])c2ccccc2[n+]1[O-]` gave an inhibition of 5.75%. `Oc1ccc(C2Nc3cccc4cccc(c34)N2)cc1` was tested, and the inhibition was 26.6%. `O=C(Cc1ccc(-n2c(=O)c3sccc3n(Cc3ccc(F)cc3)c2=O)cc1)NCc1ccco1` was tested, and the inhibition was -2.64%. `COc1ccc(NC(=O)CN(C)C(=O)c2cc(-c3ccc(C)o3)nc3ccccc23)cc1` showed an inhibition of 4.98%. `COC(=O)CCCC1=CC2=CC(=O)C(C)(OC(=O)c3cccs3)C(=O)C2=CN1CC(C)C` (stereo not given) was tested, and the inhibition was 14.8%. For `O=c1[nH]c(-c2ccccc2)c(-c2ccccc2)[nH]1`, the inhibition was 1.68%. For `CC1(C)NC(=O)N(CC(=O)Nc2cc(C(F)(F)F)cc(C(F)(F)F)c2)C1=O`, the inhibition was -2.94%. `COc1ccc(CCn2c(=N)c(C(=O)NCC3CCCO3)cc3c(=O)n4cccc(C)c4nc32)cc1OC` (stereo not given) showed an inhibition of 2%. `CCN(C(=O)CSc1ncnc2sccc12)c1c(N)n(Cc2ccccc2)c(=O)[nH]c1=O` showed an inhibition of 0.53%. In the case of `CCOC(=O)c1cc(C#N)c(N2CCCCC2)nc1-c1ccccc1`, the inhibition is reported as 2.02%. With `CCOC(=O)CNc1nc2ccccc2n2c(C)nnc12` the inhibition was 6.27%. `COC(=O)c1ccc2c(c1)S(=O)(=O)NC(=NCCCN1CCOCC1)S2` was tested, and the inhibition was -0.08%. Work on `O=C(CSc1ccccc1)Nc1cccc(S(=O)(=O)N2CCCCC2)c1` yielded an inhibition of -3.17%. `Cc1ccc(OCC(=O)c2cc(C)n(Cc3ccco3)c2C)c([N+](=O)[O-])n1` gave an inhibition of -1.45%. In the case of `CCCOc1ccc(Cl)cc1Nc1nc(NCCO)nc(N2CCCC2)n1`, the inhibition is reported as 3.82%. Molecule `CC(C)N(C(=O)COC(=O)c1ccccc1C(=O)N1CCN(c2ccc(F)cc2)CC1)C(C)C` has an inhibition of 11.2%. Work on `COc1ccc(S(=O)(=O)N2CCCCC2)cc1NC(=O)c1cc([N+](=O)[O-])ccc1N1CCOCC1` yielded an inhibition of 3.68%. Molecule `Cc1cc(-c2nnc(SCC(=O)Nc3ccc(S(N)(=O)=O)cc3)n2N)n[nH]1` has an inhibition of -7.81%. Molecule `CCn1c(SCc2cc(=O)n3ccsc3n2)nc2ccccc21` has an inhibition of 8.95%. With `Cc1c(C)c(C)c(S(=O)(=O)N2CCC3(CC2)OCCO3)c(C)c1C` the inhibition was 6.11%. `O=C(NC(=S)Nc1ccc(S(=O)(=O)N2CCOCC2)cc1)c1ccccc1[N+](=O)[O-]` showed an inhibition of 14.4%. In the case of `COc1ccc(N(CC(=O)NC2CCCCC2)S(=O)(=O)c2c(C)[nH]c(=O)[nH]c2=O)cc1`, the inhibition is reported as 5.18%. Work on `CN(C(=O)COC(=O)c1cc(=O)[nH]c2ccccc12)C1CCCCC1` yielded an inhibition of 1.49%. In the case of `COC(=O)C(C)Sc1ccc2nnc(-c3cccc(F)c3)n2n1` (stereo not given), the inhibition is reported as -5.54%. With `Cc1ccc(C(=O)N/N=C/c2cccc3ccccc23)cn1` the inhibition was -3.5%. With `COc1ccccc1/C=C/C(=O)NC(=S)N1CCOCC1` the inhibition was -5.3%. `Cc1cc(-c2csc(N)n2)c(C)n1Cc1ccccc1` was tested, and the inhibition was 6.96%. With `CN(C(=O)COC(=O)c1cc(-c2ccco2)nc2ccccc12)C1CCS(=O)(=O)C1` (stereo not given) the inhibition was 105% (active). `O=C(NC1CCCCC1)N1CCc2[nH]c3ccccc3c2C1` gave an inhibition of 7.44%. `CC1CCCN(C(=O)c2cc(-c3ccco3)nc3ccccc23)C1` (stereo not given) was tested, and the inhibition was 7.17%. In the case of `O=C(c1ccc(F)c(S(=O)(=O)N2CCOCC2)c1)N(CCc1ccccc1)Cc1ccccc1`, the inhibition is reported as 32.4%. In the case of `Cc1c(CN2CCCCC2)c(O)n(CCO)c(=O)c1C#N`, the inhibition is reported as 18.2%. `C=CCNC(=O)CSc1nc2scc(-c3ccco3)c2c(=O)n1CC=C` gave an inhibition of -5.54%.
